# High-throughput results from PubChem BioAssay.
# POLI inh = inhibitors of human DNA polymerase iota. Pol iota fluorescent replication assay, 10 min. 1% of 390,000 active. Potency, µM (series often up to 115 µM), for inactives: at the top dose activity, negative = inhibition, most hits filed as inhibitors. Q9UNA4
#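 Pol iota at 10 nM preincubated 15 min with compounds at room temperature; reaction started with fluorescent substrate, 50 nM final. Fluorescence read kinetically at 0 and 10 min; buffer-only wells as negative control.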
# Pol eta inh = blocks human DNA polymerase eta activity | Potency, µM (doses to about 114 µM), for the others: at the highest dose activity change, negative = inhibition, actives largely listed as inhibitors | 1.2% of 390,000 active | recombinant Pol eta, fluorescent DNA replication assay | Q9Y253; further: on the % scale 0 is the no-effect control and ±100 the full control effect
#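 Pol eta (10 nM) was preincubated with compounds for 15 min at room temperature, after which fluorescent replication substrate (50 nM final) was added to start the reaction. Fluorescence was read kinetically at 0 and 10 min.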
# FEN1 inhibitor = blocks human flap endonuclease 1. P39748. Recombinant FEN1 flap cleavage, fluorescence, 15 min. Potency, µM (doses to about 114 µM), for the others: at the highest dose activity change, negative = inhibition, most hits filed as inhibitors. 0.35% of 390,000 active; further: on the % scale 0 is the no-effect control and ±100 the full control effect; nearly all actives have a fitted effect of over 65% in size
#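 Steps: FEN1 (10 nM) dispensed; compound added by pin tool; 15 min at room temperature; substrate added to 50 nM final; reads at 0 min and 15 min; data normalized and fitted (four-parameter Hill).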
# POLK inh = inhibitors of human DNA polymerase kappa; purified Pol kappa, fluorescent DNA synthesis assay, 10 min; Potency, µM (top dose mostly 107 µM), without a hit: top-dose activity, negative = inhibition, usual class: inhibitors; 0.53% of 400,000 active; further: on the % scale 0 is the no-effect control and ±100 the full control effect
# Target sequence (Q9UBT6 whole entry, looked up): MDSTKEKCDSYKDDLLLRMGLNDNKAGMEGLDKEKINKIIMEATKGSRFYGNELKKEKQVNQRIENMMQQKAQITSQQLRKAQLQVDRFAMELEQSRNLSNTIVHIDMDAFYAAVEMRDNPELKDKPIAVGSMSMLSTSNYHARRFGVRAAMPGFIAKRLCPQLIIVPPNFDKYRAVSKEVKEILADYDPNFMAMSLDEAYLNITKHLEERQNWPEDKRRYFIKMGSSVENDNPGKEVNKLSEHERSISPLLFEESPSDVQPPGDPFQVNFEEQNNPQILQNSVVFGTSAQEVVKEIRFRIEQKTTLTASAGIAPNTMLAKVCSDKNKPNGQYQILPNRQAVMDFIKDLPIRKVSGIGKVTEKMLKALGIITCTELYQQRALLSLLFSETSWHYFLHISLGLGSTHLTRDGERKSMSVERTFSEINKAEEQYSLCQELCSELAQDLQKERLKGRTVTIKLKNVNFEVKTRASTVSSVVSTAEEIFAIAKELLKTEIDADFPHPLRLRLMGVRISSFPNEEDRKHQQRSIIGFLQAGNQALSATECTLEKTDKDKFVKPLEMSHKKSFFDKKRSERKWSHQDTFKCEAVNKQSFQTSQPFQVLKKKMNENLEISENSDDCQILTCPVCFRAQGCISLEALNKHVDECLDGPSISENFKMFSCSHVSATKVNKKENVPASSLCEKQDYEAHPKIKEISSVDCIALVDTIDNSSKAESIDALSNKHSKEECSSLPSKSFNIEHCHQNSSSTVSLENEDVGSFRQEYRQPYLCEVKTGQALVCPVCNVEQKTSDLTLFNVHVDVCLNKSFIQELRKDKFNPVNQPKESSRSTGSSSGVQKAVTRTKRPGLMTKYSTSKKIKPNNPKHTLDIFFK
#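 Kinetic fluorescence readout at 0 and 10 min followed reaction start with substrate at 50 nM final. Beforehand, enzyme (10 nM Pol kappa) stood 15 min with compound at room temperature; buffer-only wells were negative controls.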
# WRN helicase inh = blocks human WRN helicase; WRN helicase unwinding, fluorescent forked duplex, kinetic; 0.46% of 360,000 active; AID 651768; Potency, µM (series often up to 114 µM), inactives show top-dose activity change, negative = inhibition, actives largely listed as inhibitors; Q14191; further: on the % scale 0 is the no-effect control and ±100 the full control effect; nearly all actives have a fitted effect of over 55% in size
#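 Enzyme (20 nM final) and test compound sit together 15 min at room temperature before substrate addition. Substrate is a single-forked duplex oligonucleotide (100 nM) labelled with fluorophore and quencher, with 2 mM ATP; helicase unwinding raises red fluorescence, read kinetically.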
# Pol beta inh = DNA polymerase beta (human) inhibition | Pol beta primer extension/strand displacement, fluorescence kinetic | Potency, µM (highest dose often 114 µM), inactives show at the top dose activity change, negative = inhibition, hits mostly inhibitors | 1.3% of 340,000 active | AID 485314 | P06746; further: on the % scale 0 is the no-effect control and ±100 the full control effect
#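 Homogeneous kinetic assay of primer extension and strand displacement by 10 nM Pol beta, preincubated 15 min at room temperature with compound before 50 nM substrate (final) was added. Read at 0 and 10 min; four-parameter Hill fit.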
# * = called active by the depositor; ? = inconclusive; . = no result given; [ ] = dose if it differs, or a comment. Only some compounds are listed: those with a hit (about 2.4% of all), similar ones and a draw of the others. The call rests on the fitted dose curve; in most records, active means well fitted curve in the direction sought with a large enough effect; inconclusive means small, poorly fitted or top-dose-only effect, or another doubt; inactive means no such curve, though single readings can be large; an effect the other way counts as inactive or inconclusive. Potency means the concentration at half of the fitted maximal effect.
SMILES,POLI inh,Pol eta inh,FEN1 inhibitor,POLK inh,WRN helicase inh,Pol beta inh
O=C1c2cc(CO)cc(O)c2C(=O)c2c(O[C@@H]3OC(CO)[C@@H](O)[C@@H](O)[C@@H]3O)cccc21 (some centres not stated),-16.7%,3.9%,?,-6.2%,-10.9%,.
O=C(OC1CCOC1=O)c1ccc(Cl)c(S(=O)(=O)N2CCOCC2)c1 (configuration not stated),70.8µM*,39.8µM*,15.2%,?,-9.8%,.
COC(=O)CCC/C=C1/SCC(NC(=O)c2ccccc2)C1=O (configuration not stated),44.7µM*,?,-8.1%,-14.3%,-24.2%,1.5%
Nc1ccc2ccc(O)cc2c1,?,50.1µM*,?,?,?,.
COc1cc2nc(N3CCCCC3)nc(NC(C)C)c2cc1OC,30.7%,.,?,-21.4%,.,.
CCN1/C(=C/c2ccc3cc(C)ccc3[n+]2CC)Sc2ccc3sccc3c21,4.5%,?,?,-12.9%,-22.0%,.
COc1cc(/C=N/NC(=O)COc2ccc(-n3cnnn3)cc2)ccc1OCC(N)=O,?,-9.1%,9.3%,?,-6.4%,15.8µM*
N#Cc1ccc(/C=C\c2nccc3c2[nH]c2ccccc23)cc1,?,-1.4%,-3.1%,-18.4%,-27.5%,17.8µM*
CC(C)(C)c1ccc(S(=O)(=O)/N=C2\C=C(NS(=O)(=O)c3ccccc3)C(=O)c3ccccc32)cc1,?,79.4µM*,?,-12.0%,?,?
C=CS(=O)(=O)c1c2cc(OC)ccc2nc2ccc(OC)cc12,28.2µM*,?,?,-22.3%,?,.
Cc1ccccc1OCc1cc(=O)n2c(-c3ccccc3)csc2n1,12.2%,-4.6%,-12.7%,-9.4%,.,24.8%
CCc1ccc(NC(=O)C(=O)NCC(c2cccnc2)N2CCN(c3ccc(F)cc3)CC2)cc1 (configuration not stated),13.3%,-14.8%,17.5%,-10.8%,.,3.2%
CCc1nnc(N/N=C/c2ccc(N3CCC(C)CC3)c([N+](=O)[O-])c2)n1N,8.91µM*,-14.2%,-7.8%,-24.7%,-1.4%[11.6 µM],-0.4%
NC(N)=N/N=C/c1ccc(OCc2ccccc2)c(OCc2ccccc2)c1,36.6%,-21.8%,?,-14.7%,-2.4%,79.4µM*
CCc1nnc(NS(=O)(=O)c2ccc(NC(=S)NC(=O)/C=C/c3ccc(C(C)C)cc3)cc2)s1,25.1µM*,44.7µM*,?,-13.9%,89.1µM*,44.7µM*
Cc1ccccc1CN1[C@H]2CCCC[C@@H]2OCCS1(=O)=O,32.2%,.,-12.1%,-21.9%,.,.
O=c1nc2ccccc2c2n1CC(CN1CCN(c3ccccc3)CC1)N2 (configuration not stated),.,.,.,-0.2%[19.4 µM],.,.
O=C(CSc1ncccn1)NC(=O)NCc1ccco1,79.4µM*,-11.2%,2.5%,-13.6%,4.0%[11.6 µM],?
O=C1NC(c2ccccc2Br)=N/C1=C\c1ccco1,?,-8.7%,-9.9%,79.4µM*,-1.1%[11.6 µM],?
CCCCCc1ccc(C)cc1O,.,.,.,-1.1%[19.4 µM],.,.
O=Cc1coc2c(ccc3ccccc32)c1=O,.,.,.,.,.,79.4µM*
CNC(=S)N/N=C/c1ccc(-c2ccc(Cl)c([N+](=O)[O-])c2)o1,14.0%,0.2%,-5.6%,-5.7%,?,8.91µM*
CC(=O)CS(=O)(=O)c1ccc(Oc2ccc(S(=O)(=O)CC(C)=O)cc2)cc1,?,?,-10.7%,?,-18.4%,31.6µM*
Cc1nnc(SCC(=O)N2N=C(c3ccc(Cl)cc3)CC2c2ccco2)[nH]c1=O (configuration not stated),?,?,?,50.1µM*,?,20µM*
COc1ccc(Cl)cc1NC(=O)CSc1nc2sccc2c(=O)[nH]1,3.0%,-29.4%,-14.2%,-16.1%,-20.7%,56.2µM*
SMILES,POLI inh,Pol eta inh,FEN1 inhibitor,POLK inh,WRN helicase inh,Pol beta inh
CCN(CC)CCC(c1ccc2c(c1)OCO2)c1c(OC)cc(OC)c2ccc(=O)oc12 (configuration not stated),-9.2%,-9.6%,0.1%,22.6%,8.4%,0.7%
COc1ccccc1CNc1ncnc2c1c(-c1ccccc1)cn2-c1ccc(Br)cc1,26.7%,-2.1%,16.5%,-4.5%[60.1 µM],.,5.2%
C/C(=N\Nc1ccc(C(=O)O)cc1)c1ccc(Cl)s1,-0.2%,-11.5%,6.1%,-4.6%[60.1 µM],2.4%,2.7%
COc1cccc(CNC(=O)c2ccc3c(=O)n4nc(Nc5ccccc5)sc4nc3c2)c1,10.5%,?,1.2%,0.8%[60.1 µM],.,-18.1%
COC(=O)/C=c1/s/c(=C(\C#N)C(=O)NCc2ccco2)n(-c2ccccc2)c1=O,89.1µM*,?,4.8%,-10.3%,-7.7%[11.6 µM],18.3%
O=C(O)C1CCCCC1C(=O)Nc1nc(-c2ccc(Cl)s2)cs1 (configuration not stated),?,44.7µM*,-10.2%,?,-30.3%,15.8µM*
O=C(NC(Cc1ccccc1)C(=O)O)/C(=C\c1ccco1)NC(=O)c1ccc(Br)cc1 (configuration not stated),20µM*,?,3.2%,50.1µM*,?,-21.6%
Cc1ccccc1Nc1nnc(SCC(=O)NC(=O)NCc2ccco2)s1,22.4µM*,?,?,?,-19.0%[57.1 µM],?
CC(OCc1ccccc1)C(NC(=O)OC(C)(C)C)C(=O)NC1COC2CC(n3ccc(=O)[nH]c3=O)OC12 (configuration not stated),25.0%,.,4.7%,-18.2%,.,.
Cc1ccc(C)c(OCCn2ccnc2)c1,39.8µM*,31.6µM*,-16.0%,79.4µM*,-24.5%,10µM*
CC(C)n1c(=O)[nH][nH]c1=S,71.8%,-2.7%,-4.0%,-0.1%,56.2µM*,1.1%
CCCCCCCCCCCCCC(=O)Nc1ccc(/C=C/c2ccnc3ccccc23)cc1,?,.,-2.3%,-27.7%,.,.
CCOc1cc(/C=N/Nc2nnc(C)n2N)ccc1O,8.91µM*,-5.3%,-21.1%,-17.7%,17.3%,-24.0%
Cc1nnn(-c2nonc2N)c1C(=O)N/N=C/c1ccccc1O,?,?,1.1%,-18.1%,-9.7%,44.7µM*
Cc1ccc(/C=N/NC(=O)c2ccc(Cn3cc([N+](=O)[O-])cn3)o2)cc1,16.2%,-2.3%,0.9%,-10.8%,3.2%,-23.1%
COc1cc(OC)c(/C=C/c2nc3ccccc3o2)c(OC)c1,7.7%,.,-22.1%,-2.1%,.,.
CC(C)(C)n1ncc2c(=O)n(Cc3ccccc3-c3ccccc3)cnc21,14.4%,.,0.1%,3.8%,.,.
CC1=C(C(=O)OCc2ccccc2)N2C(=O)[C@@H](NC(=O)OCc3ccccc3)[C@H]2SC1,-1.4%,.,-20.4%,-14.1%,.,.
N#Cc1c(N)sc(=S)c2c1CCCCC2,?,12.6µM*,?,28.2µM*,20µM*,12.6µM*
COc1ccc(-c2ccc(Nc3ccc(C(=O)N4CCOCC4)cc3)nn2)cc1OC,?,-9.9%,-5.8%,-42.2%,-18.2%,28.2µM*
